Source: ChEMBL document CHEMBL3988442, “University of Dundee, Small-Polar-MMV Screening Library” (2021)
Screen size: about 48,000 compounds; about 13,000 (27%) showed an effect of 50% or more. Some of the results follow.

Tested on: Wolbachia pipientis
Experiment: Anti-Wolbachia Cell-Based Screen
Type: functional
Set-up: scale not given: in the data most compounds retested in dose-response had high values
Details: 5 µM

| Compound | Percent Effect [%] |
| --- | --- |
| CCNc1ccnc(NCC2CNCCO2)n1 (stereo not given) | -11.04 |
| Cn1cc(CN2C[C@@H]3OCCN(CC4CCCC4)[C@@H]3C2)cn1 | -2.926 |
| N#Cc1cc(N2CCC(CS(N)(=O)=O)CC2)c2ccccc2n1 | 3.151 |
| CNC(=O)CN(C)c1nc(-c2ccncc2)nc2c1CCN(C(C)=O)C2 | -5.976 |
| COc1c(CNCc2ccc(C(=O)N(C)C)cc2)c(C)nn1C.Cl | -9.305 |
| C=C1c2ccccc2C(=O)N1CCC(=O)N1CCNC(=O)C1 | -10.5 |
| Cc1cc(C2CCCN(CCc3ccccn3)C2)n[nH]1 (stereo not given) | -3.98 |
| c1cc(-c2n[nH]cc2-c2ccnc(N3CCCCCC3)n2)ccn1 | 91.97 |
| Cc1cccc(CC(=O)N2CCCCC2CN)c1.Cl (stereo not given) | -0.4794 |
| Cc1nc2n(n1)CC(NCc1cc(Cl)c3c(c1)OCCO3)CC2 (stereo not given) | 95.39 |
| Cc1csc2c(C3CCN(C(=O)Cn4cncn4)CC3)nc(C)n12 | 67.21 |
| Cc1ncc(CN2Cc3ccccc3O[C@]3(CC[C@H](CO)CC3)C2)cn1.Cl | -8.047 |
| COCCn1cc2c(n1)C(CNCc1ccco1)OCC2.O=C(O)C(F)(F)F.O=C(O)C(F)(F)F (stereo not given) | 3.436 |
| COc1ccccc1CCNS(=O)(=O)N1CCOCC1 | 112 |
| COc1nc(N2CCN(C(C)=O)CC2)ncc1Br | -6.459 |
| CN(C)C(=O)N1CC2(CCOCC2)c2cc(NS(=O)(=O)C3CC3)ccc21 | -3.56 |
| CCCC1(CO)CCCN(C(=O)CN2CCN(CC)CC2)C1 (stereo not given) | 98.5 |
| Cc1ccc2nc(CNCCCOc3ccccc3)cc(O)c2c1 [UCSF924] | -20.67 |
| Brc1cccc(C2(CNCc3cc[nH]c3)CCOCC2)c1 | -10.11 |
| Cc1ccc(CN(C)Cc2cnc(N3CCOCC3)s2)o1 | 116.2 |
| COC(=O)C(O)C1CCN(CCc2ccc(C)cc2)CC1 (stereo not given) | -9.232 |
| CC(NC(=O)NCCCc1n[nH]c(N)c1C#N)c1ccccc1 (stereo not given) | 11.96 |
| O=C(NC1CC1)N1CCOCC2(CCN(Cc3cccs3)C2)C1.O=C(O)C(F)(F)F (stereo not given) | 89.31 |
| O=C(O)c1ccc2c(CN3CCOCC3)c[nH]c2c1 | 6.765 |

| Compound | Percent Effect [%] |
| --- | --- |
| CCOCC1CN(C(=O)c2ccncn2)Cc2cnn(C)c21.O=C(O)C(F)(F)F (stereo not given) | -8.665 |
| COc1c(CNC2CCCc3ccccc32)c(C)nn1C (stereo not given) | -3.62 |
| O=C(Cc1cccnc1)N1CCCC(c2cc(C(F)(F)F)[nH]n2)C1 (stereo not given) | -6.416 |
| N#Cc1ccc(CNC(=O)NC2CCN(c3ncccn3)CC2)cc1 | 5.422 |
| CC(C)c1nnc(NC(=O)NC2CCOc3ccccc32)s1 (stereo not given) | -12.43 |
| Cc1nc(O)cc(CN2CCC=C(CN(C)C(=O)c3ccco3)C2)n1 | 2.928 |
| CCc1nc(C2CCCN2Cc2nc(Cc3ccccc3)no2)no1 (stereo not given) | -2.634 |
| Cc1noc(C)c1CS(=O)(=O)CC(=O)N(C)Cc1cccc(F)c1 | -54.06 |
| Cc1ccnc2c1NC(=O)CN2C(=O)CCc1ccccc1 | 5.988 |
| CCOc1cc(C)nc(N2CCN(Cc3nccn3C)CC2)n1 | 4.632 |
| CN(C)c1cc(C2CCCN(C(=O)c3ccc(=O)[nH]n3)C2)ccn1 (stereo not given) | 139.8 |
| Cc1nccc([C@@H]2C[C@@H]3CCN(S(C)(=O)=O)C[C@H]3O2)n1 | -4.62 |
| Cc1cc(C)nc(C2(C)CCCN2CCO)n1 (stereo not given) | 123.6 |
| Cn1cc(CN2CCC(F)(F)C3(CCN(c4ncccn4)C3)C2)cn1.O=C(O)C(F)(F)F.O=C(O)C(F)(F)F (stereo not given) | 111.9 |
| FC(F)(F)c1ccc(-c2c[nH]c([C@@H]3COCCN3)n2)cc1 | -4.53 |
| COc1ccccc1NC(=O)NCC(O)(c1ccccc1)C1CC1 (stereo not given) | 10.27 |
| CCc1ccc(C(=O)NC2CCCN(c3ccn(C)n3)C2=O)o1 (stereo not given) | -13.64 |
| CCOCCCNC(=O)c1nn(CC)cc1Cl | 13.91 |
| CCc1nnsc1C(=O)NCCC1CN(C(C)C)CCO1 (stereo not given) | 2.098 |
| Cc1noc(C)c1CN(C)Cc1csc(-c2ccc(F)cc2)n1 | 17.5 |
| COc1ccc(C2CCCN2c2ccnc(C)c2Cl)c(OC)c1 (stereo not given) | -16.05 |
| Cc1cc(C)c(-n2cccn2)c(CN2CCOCC(CN(C)C)C2)c1 (stereo not given) | 9.231 |
| O=C(NCc1cccc(F)c1)N1CCC2(CC(=O)N(c3ccsc3)C2)C1 (stereo not given) | 6.273 |
| CCCN(C(=O)COC)c1nc2c(s1)CCc1c-2cnn1C | 1.347 |

| Compound | Percent Effect [%] |
| --- | --- |
| CCc1nc(N)nc(N2CCCC3(CCOCC3)C2)c1C | 10.4 |
| CN1C(=O)[C@H]2CC[C@@H]1CN(c1ncnc3ccsc13)C2 | 78.97 |
| CC(=O)NC1CCCN(c2ccc(C#N)cc2C(F)(F)F)C1 (stereo not given) | 47.21 |
| CC(=O)N1CCCC1c1nc(C)no1 (stereo not given) | 122.1 |
| CC(C)c1nc(C2CCCN2CCOCC2CC2)no1 (stereo not given) | 114 |
| CCc1nnc(C(C)N2CCC(NC(=O)C3CCCCC3)CC2)o1 (stereo not given) | 111.1 |
| O=C1CC(NS(=O)(=O)N2CCOCC2)CN1CCc1ccccc1 (stereo not given) | 3.785 |
| CNC(=O)Cc1noc(Cc2cccc(Br)c2)n1 | 1.573 |
| CC(C)N1CC[C@H](c2nnc(Cc3c[nH]c4ccccc34)o2)C1 | -6.101 |
| CC1(NC(=O)CC2CCc3ccccc32)CCOCC1 (stereo not given) | -18.69 |
| CNC(=O)c1cc2c(nc1NCC(C)C)CCN(CCOC)CC2.O=C(O)C(F)(F)F.O=C(O)C(F)(F)F | 1.626 |
| CCc1nc2n(n1)CC(NCc1cnn(Cc3ccccc3)c1)CC2 (stereo not given) | 87.86 |
| OC(CN1CCN(c2ncccn2)CC1)c1cccc(F)c1 (stereo not given) | -12.81 |
| CC(C)c1ccc(/C=C/CC(=O)NC2CCS(=O)(=O)CC2)cc1 | -29.94 |
| O=C(NC1CCCC1)O[C@H]1COCCN(c2nc3ccccc3s2)C1 | 3.317 |
| O=C(c1cccnc1OCC(F)(F)F)N1CCCn2ncnc21 | -8.478 |
| CC1CN(Cc2cccc(CNC3CCCC3)c2)CCO1 (stereo not given) | 2.611 |
| Cc1nnc(NC(=O)NC(C)Cn2cccn2)s1 (stereo not given) | 98.41 |
| CCc1nc(CN(C(C)=O)C2CCN(Cc3cnc(C)cn3)C2)no1 (stereo not given) | -6.946 |
| CN1CCCc2cc(CNC(=O)c3ccncc3)ccc21 | 7.884 |
| CCS(=O)(=O)N1CC[C@@H]2[C@@H](CCC(=O)N2CCc2ccccc2)C1 | -12.22 |
| CCCn1cc(C(=O)N2CCCC2(C)c2nc(C)cc(N)n2)cn1 (stereo not given) | 145.7 |
